From PubChem BioAssay (NCI) come the findings set out here.

Molecules are shown by their SMILES. About 83,000 compounds went through this panel and 20% of them were active in at least one assay; those are over-represented in the sample as a whole.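 Activity criterion: percent growth below 10, measured after cells in 96-well plates were exposed to a single compound concentration for 48 hours.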 Values without a mark were called inactive. Active and inactive are the calls of the source.

Assay in all cases: NCI-60 one-dose screen, 48 h (100 = growth as untreated, 0 = no growth, -100 = all killed)
Holding throughout (conditions): 10 µM unless noted

Test [1] relates to NCI-H23 lung.
Test [2] relates to NCI-H226 lung.
Test [3] concerns NCI-H322M lung.
For test [4], the system named is HOP-62 NSCLC.
Test [5] deals with NCI-H460 lung.
Test [6] has as its system HOP-92 NSCLC.
The test system of test [7] is NCI-H522 lung.
Test [8] has as its system A549/ATCC NSCLC.
In test [9] the test system is 786-0 renal.
Test [10] concerns COLO 205 colon.
Test [11] has as its system DU-145 prostate.
Test [12] relates to K-562 leukemia.
For test [13], the system named is MALME-3M melanoma.
Test [14] has as its system MDA-MB-231 breast.
For test [15], the system named is RXF 393 renal.
Test [16] relates to SF-268 CNS.
The subject of test [17] is SF-295 CNS.
In test [18] the test system is SF-539 CNS.
Test [19] has as its system UACC-257 melanoma.
The subject of test [20] is M14 melanoma.

Regarding `CC(=O)Oc1c2c(nc3c1c1ccccc1n3Cc1ccccc1)-c1ccccc1C2`, the growth in test [1] is 72%; in test [2], 85.9%; in test [3], 92.2%; in test [4], 79.7%; in test [5] it was 98.2%; in test [6] it was 90.5%. For the same compound, the growth in test [7] was 51%; in [8], 85.7%; in test [9], 91.8%; in test [10], 97.9%; in test [11], 99.1%; in test [12], 78.4%. In addition, the growth was 102% in test [13]; 80.4% in test [14]; 116% in [15]; 93.2% in test [16]; 96% in [17]; 94.5% in [18]. For the same compound, the growth in test [19] was 93.2%; in test [20], 88.3%.
Regarding `CN(C)c1ccc(-c2ccc3[nH]c(=O)nc(-c4ccc(F)cc4)c3c2)cn1`, the growth in [1] was 56.2%; in [2] it was 68.3%; in test [3], 68.2%; in [4], 48.2%; in test [5], 21.6%; in test [6], 56.1%. Also, the growth was 14.9% in [7]; 39.6% in [8]; 30.4% in test [9]; 39.6% in [10]; 51.6% in test [11]; 11.9% in test [12]. Moreover, the growth in test [13] was 64.4%; in test [14] it was 47.7%; in test [15], 41.5%; in test [16] it was 45.5%; in test [17], 21.5%; in test [18], 24.2%. Also, the growth is 54.4% in test [19] and 22.7% in test [20].
`COc1ccc2nc(-c3ccc(Cl)cc3)cc(-c3nnc(SC/C(=N/O)c4ccccc4)o3)c2c1`: the growth in [1] was 26.1%; in test [2], 42.7%; in test [3], 67.9%; in test [4], 59.4%; in test [5], 29.6%; in [6] it was 60.7%. The growth in test [7] is 45.7%; in test [8] it was 37.3%; in [9], 24.9%; in test [10], 31.5%; in test [11] it was 29.7%; in test [12] it was 20.1%. For the same compound, the growth was 25.5% in [13]; 49.6% in test [14]; 5.44% (active) in test [15]; 55.3% in test [16]; 36.3% in [17]; 43.5% in [18]. The growth in test [19] is 60.1%; in test [20] it was 25.2%.
Turning to `CCCCn1c2cc(OCc3cn(-c4ccc(Cl)cc4)nn3)ccc2c2ccnc(C)c21`, the growth in test [1] is 32.4%; in test [2], 52.3%; in test [3] it was 56.6%; in [4], 41.2%; in test [5] it was 21.5%; in [6], 36.9%. Besides, the growth in test [7] is 24.2%; in test [8], 42.1%; in [9], -10.3% (active); in test [10] it was 21.9%; in [11], 72.5%; in [12], 14.4%. The growth in test [13] is 53.9%; in test [14] it was 16.7%; in test [15], 47.6%; in [16] it was 74.6%; in test [17], 40.2%; in [18], 55%. Besides, the results for the growth in [19] and in test [20] were 33.6% and 40.6%, respectively.
Regarding `Nc1c(C(=O)c2ccccc2)sc2nc(-c3cc4ccccc4o3)cc(-c3ccc(Cl)cc3)c12`, the growth in [1] is 89.9%; in test [2], 112%; in [3], 87%; in [4], 102%; in test [5], 103%; in [6] it was -6.31% (active). Further, the growth in test [7] is 84.7%; in test [8] it was 106%; in test [9], 107%; in test [10], 99.4%; in test [11], 90.8%; in test [12], 102%. In addition, the growth in [13] is 101%; in test [14], 85.5%; in test [15], 113%; in [16] it was 94.8%; in test [17], 129%; in test [18] it was 105%. For the same compound, the growth in test [19] was 104%; in [20], 107%.
Turning to `COc1ccc(/C=C(/C(=O)N2CCCC2)c2cc(OC)c(OC)c(OC)c2)cc1`, the growth in [1] was 34%; in test [2], 69.2%; in test [3] it was 45.7%; in test [4], 29.3%; in test [5], 13.6%; in test [6], 47.9%. In addition, the growth in test [7] is 26.3%; in test [8] it was 36.1%; in [9], 35.3%; in test [10], 4.08% (active); in [11], 17%; in test [12] it was 12.5%. Further, the growth in test [13] is 50.1%; in [14], 58.5%; in test [15], 5.92% (active); in test [16], 60.1%; in test [17] it was 18.3%; in test [18], 17.1%. Besides, the results for the growth in test [19] and in test [20] were 52.4% and 2.21% (active), respectively.
Regarding `CCOC(=O)c1c(C)nc2c(c1N)CC(=O)N2CCc1ccccc1`, the growth in test [1] was 53.2%; in test [2], 42.1%; in test [3], 59.3%; in test [4] it was 5.73% (active); in test [5], 6.52% (active); in test [6], 25.3%. Further, the growth was -6.01% (active) in [7]; 23% in test [8]; 8.72% (active) in [9]; 10.7% in [10]; 9.55% (active) in test [11]; 11.7% in test [12]. The growth in [13] was 49.1%; in [14], 31.8%; in test [15] it was 27.1%; in [16], 24%; in [17], 15.6%; in test [18], 13.7%. In addition, the growth in [19] was 56.6%; in [20], 18%.
